This is an account of results in PubChem BioAssay AID1851 (National Center for Advancing Translational Sciences (NCATS), 2009).

Out of some 16,000 compounds screened, about 5,800 (36%) were called active. Inconclusive results (about 23%) are left out. The list shows a part of the results. Unmarked numbers belong to inactive results. The call rests on the fitted dose curve; in most records, active means well fitted curve in the direction sought with a large enough effect; inconclusive means small, poorly fitted or top-dose-only effect, or effect the other way; inactive means no such curve, though single readings can be large or run the other way.
On the % scale 0 is the no-effect control and ±100 the full control effect.

Chain of Cytochrome P450 2C19 (Homo sapiens) (P33261 whole entry, looked up): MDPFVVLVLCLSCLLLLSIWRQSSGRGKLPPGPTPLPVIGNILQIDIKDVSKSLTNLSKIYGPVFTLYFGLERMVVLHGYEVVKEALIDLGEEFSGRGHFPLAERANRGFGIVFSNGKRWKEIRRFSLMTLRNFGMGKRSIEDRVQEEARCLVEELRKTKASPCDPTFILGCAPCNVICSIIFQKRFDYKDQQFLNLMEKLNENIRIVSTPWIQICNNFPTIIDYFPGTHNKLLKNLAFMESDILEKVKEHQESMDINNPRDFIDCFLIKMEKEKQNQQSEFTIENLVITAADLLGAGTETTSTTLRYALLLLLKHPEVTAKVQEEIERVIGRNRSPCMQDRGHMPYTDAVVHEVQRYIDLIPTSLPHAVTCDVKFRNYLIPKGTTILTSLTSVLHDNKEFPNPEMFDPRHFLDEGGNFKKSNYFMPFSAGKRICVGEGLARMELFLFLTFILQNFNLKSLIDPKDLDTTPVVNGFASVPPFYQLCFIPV

This test concerns the target Cytochrome P450 2C19 (Homo sapiens) (UniProt P33261). Kind of test: Cytochrome panel assay with activity outcomes. Particulars: recombinant CYP, pro-luciferin dealkylation, luminescence, p450-cyp2c19; series mostly up to 57.1 µM.
For the compound `CO[C@H]1COC(=O)[C@H](C)NC(=O)C/C=C\[C@@H](C)[C@H](OC)COC(=O)[C@@H](OCc2ccccc2)/C=C\[C@@H]1C`, the activity, negative = inhibition is 1.79% [at 11.4 µM].
One may read the AC50 as the midpoint of the concentration-response curve, whichever way the signal moves. Consider `CCOC(=O)c1c(C)oc2c1cc(O)c1ccccc12`, for which the half-maximal activity concentration (AC50) is 3.55 µM (active).
On the same count and under the same terms, under `CC(C)c1ccc(C(=O)CC2(O)C(=O)N(CN3CCOCC3)c3ccccc32)cc1` (configuration not stated) stands 2.24 µM (active); under `COc1ccccc1-c1cc(Nc2ccc(F)cc2)ncn1`, 7.94 µM (active).
Take `Cc1ccccc1-c1cc(NCc2cccnc2)ncn1`: the AC50 was 10 µM (active).
Same read-out and setting: for `CCOc1cc(C)ccc1OCc1nnc(SCC(=O)c2cccc([N+](=O)[O-])c2)n1CC` the value was “inactive”; for `COC(=O)C1=C(C)NC(=O)NC1c1ccsc1` (configuration not stated), “inactive”.
The same measure, in the same setting: for `CCCc1nnc(SCC(=O)O)n1/N=C/c1ccc2c(c1)OCO2` the value was “inactive”.
Same read-out and setting: under `CCCc1c(OCCCOc2ccc(OCC(=O)O)cc2)ccc(C(C)=O)c1O` stands “inactive”.
On to `COc1ccc(N2CCN(C(=S)Nc3cc(C)ccc3C)CC2)cc1`, for which the AC50 is 5.62 µM (active).
`COc1cc2nc(N3CCN(C(=O)[C@@H]4CCCO4)CC3)nc(N)c2cc1OC`: the activity, negative = inhibition was 20.7% [at 25.6 µM].
In the case of `COc1ccc(-n2c(=O)c(-c3ccccc3)nc3cnc(N4CCNCC4)nc32)cc1`, the AC50 entry was “inactive”.
On the same count and under the same terms, for `CCS(=O)(=O)N1CCC(C(=O)NCCCN2CCCC2)CC1` the value was “inactive”; for `CCc1ccc(NC(=O)CSc2nc3cc(C(=O)OC)ccc3c(=O)n2Cc2ccco2)cc1`, “inactive”.
On to `c1ccc(-c2ccc(N3CC4(CCNCC4)C3)cc2)cc1`, for which the AC50 result was “inactive”.
On the same count and under the same terms, under `Cc1nc2cnc(N(C)C)nc2n(-c2ccccc2)c1=O` stands “inactive”; under `COc1cccc(Sc2cc(N3CCOCC3)nc(-c3ccccc3)n2)c1`, 14.1 µM (active).
Same read-out and setting: for `COC(=O)c1[nH]c2cc(OC)ccc2c1NC(=O)CCN1CCSCC1` the value was “inactive”; for `CC1(C)CCC=[N+]1[O-]`, “inactive”.
On the same count and under the same terms, for `COc1ccc(C(C(=O)NC2CCCC2)N(C(=O)c2snc(-c3ccc(F)cc3)c2N)c2ccccc2)cc1` (configuration not stated) the value was “inactive”; for `CC[C@]1(C)CC(=O)NC1=O`, “inactive”.
For `Cc1cc(C(=O)OCC(=O)NCCC(C)C)c2ccccc2n1`, the half-maximal activity concentration (AC50) was 14.1 µM (active).
For `O=C(O)[C@@H]1[C@@H]2C[C@H]([C@@H](Br)[C@H]2N2C(=O)CCC2=O)[C@@H]1C(=O)O`, the activity, negative = inhibition is 39.9% [at 11.4 µM].
`FC(F)(F)c1ccccc1-c1cncnc1NCc1cccnc1`: the AC50 was 2.51 µM (active).
On the same count and under the same terms, under `COc1cccc(C(=O)N(C)c2nnc(-c3ccncc3)s2)c1` stands 0.0501 µM (active); under `Cn1ncc2c(NCCc3ccccc3)nc(Cl)nc21`, 0.126 µM (active).
For the compound `CN1C(=O)C[C@H](c2ccccc2)C1=O`, the AC50 result was “inactive”.
Consider `Cc1[nH]c2ccccc2c1CCNC(=O)c1ccc2c(c1[N+](=O)[O-])C(=O)c1ccccc1C2=O`, for which the AC50 is 1.26 µM (active).
As to `CN(C)CCn1c(C(=O)O)cc2ccccc21`, the AC50 entry is “inactive”.
Same read-out and setting: under `CC(C)CCNC1=NCCCCC1` stands “inactive”.
Regarding `c1ccc2c(c1)ncn2-c1ncnc2sc3c(c12)CCCC3`, the AC50 was 8.91 µM (active).
Still for that read-out and setting: for `Cc1ccccc1CNc1ncnc2c1ncn2[C@@H]1O[C@@H](CO)[C@H](O)[C@@H]1O` the value was “inactive”.
